Most compounds without a hit are left out; they make up all but 3.4% or so of the library.
GPR151 activ: human GPR151 activation; Q8TDV0; 650,000 tested, 1% active; activation, % at 11.2 µM; PathHunter beta-arrestin GPR151 cells, luminescence; AID 1508602; in the data active = activation above about 4.9%
Target sequence (Q8TDV0 whole entry, looked up): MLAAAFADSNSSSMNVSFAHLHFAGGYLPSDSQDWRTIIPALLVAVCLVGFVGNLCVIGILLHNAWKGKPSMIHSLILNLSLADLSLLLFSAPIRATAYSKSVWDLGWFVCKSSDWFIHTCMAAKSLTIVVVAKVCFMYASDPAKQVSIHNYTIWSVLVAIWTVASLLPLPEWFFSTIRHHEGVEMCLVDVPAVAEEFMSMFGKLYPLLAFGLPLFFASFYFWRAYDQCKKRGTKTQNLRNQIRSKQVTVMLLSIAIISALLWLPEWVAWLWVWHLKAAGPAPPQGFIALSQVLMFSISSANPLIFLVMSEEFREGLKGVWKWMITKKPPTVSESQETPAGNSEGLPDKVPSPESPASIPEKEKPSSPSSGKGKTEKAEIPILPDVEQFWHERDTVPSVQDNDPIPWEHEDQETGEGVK
TEAD-YAP block: TEAD-YAP interaction inhibition; 640,000 tested, 1.4% active; inhibition, % at 9.12 µM; HEK-TIYL cells, TEAD-Gal4/YAP UAS-luciferase luminescence; AID 1259422; in the data active = inhibition above about 32%
FBW7 act: activators of human E3 ligase FBW7; Q969H0; AlphaScreen FBW7–phospho-cyclin E peptide binding, activator screen; normalized activity (activation), % at 26.1 µM; 650,000 tested, 0.13% active; in the data active = normalized activity above about 1.9%;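 also: purified mutant Fbw7 with reduced substrate affinity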
MITF inh: inhibitors of human MITF; O75030; AlphaScreen MITF homodimerization, bead proximity signal; inhibition, % at 2.6 µM; 650,000 tested, 0.91% active; in the data active = inhibition above about 50%
MITF confirm: confirmation of human MITF inhibitors. shares compounds with MITF inh. AlphaScreen MITF homodimerization, biotin/His-MITF beads. inhibition, % at 2.6 µM. 4,700 tested, 16% active. AID 1259372;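 active = inhibition above a cutoff derived from the DMSO control wells, cut at about 28% in these data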;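 also: inhibitors lower the bead chemiluminescence by keeping MITF from dimerizing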
AS interf ctr: counter-screen: compounds optically interfering with AlphaScreen. shares compounds with MITF inh. LysRS AlphaScreen counterscreen, signal interference, triplicate. inhibition, % at 2.6 µM. 4,700 tested, 7.6% active;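 active = inhibition above a cutoff derived from the DMSO control wells, cut at about 30% in these data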
Large screens that a line does not name were inactive (follow-up assays come after a bar, where shown).

O=C(O)c1ccc(/C=N/Nc2nc3ccccc3s2)cc1	none
Cc1ccc(C)c(OCCOCCN2CC(C)OC(C)C2)c1C (stereo unspecified)	MITF inh 52.0 | MITF confirm inactive | AS interf ctr inactive
COc1cc(C(=O)Nc2ccc([N+](=O)[O-])cc2)cc(I)c1OC	none
NC(=S)N/N=C/c1cc2ccccc2[nH]1	none
O=C1NC(=O)/C(=C\c2ccc(N3CCCC3)c(F)c2)N1	none
COC(=O)c1ccccc1OCCCCN1CC(C)OC(C)C1 (stereo unspecified)	MITF inh 62.5 | MITF confirm inactive | AS interf ctr inactive
CCc1cccc(CC)c1NC(=O)CSc1nc2ncnc(N)c2[nH]1	none
COc1ccc(-c2noc(NCc3ccccc3)n2)cc1OC	none
COC(=O)c1c(OCc2cccnc2)cc(=O)n2c1CCN(C(=O)C1CCCCC1)CC2	MITF inh 69 | MITF confirm inactive | AS interf ctr inactive
CN(CC(=O)Nc1c2c(nc3c1CCC3)CCCC2)Cc1ccccc1	MITF inh 68.0 | MITF confirm inactive | AS interf ctr inactive
Fc1ccc(Nc2ncnc3ccccc23)c(F)c1	none
COCCOC(=O)C1=C(C)Nc2ccc(C)cc2S1	none
C=CCSc1nnc(NC(=O)c2nc3nccc(C)n3n2)s1	none
COc1cccc2c1OCC(NCCc1c[nH]c3ccccc13)C2 (stereo unspecified)	none
COc1ccccc1C(=O)N1CCN(Cc2ccc(Cl)cc2)CC1	MITF inh 55 | MITF confirm inactive | AS interf ctr inactive
COc1cc(COc2ccc3c4c(c(=O)oc3c2)CCCC4)cc(OC)c1OC	MITF inh 57 | MITF confirm inactive | AS interf ctr inactive
Cn1nccc1Nc1nc(NCCN2CCOCC2)c2ncn(CCN3CCCC3=O)c2n1	none
CC1CCC(N2CCN(Cc3ccccn3)CC2)CC1 (stereo unspecified)	MITF inh 63.6 | MITF confirm inactive | AS interf ctr inactive
COc1ccc(NC(=O)COc2ccc(-c3ccccc3)cc2)c([N+](=O)[O-])c1	none
O=C(NCCN1CCOCC1)c1cccc(-c2ccccc2)c1	MITF inh 75 | MITF confirm inactive | AS interf ctr inactive
Cc1cccc(C)c1NC(=O)C(Cc1c[nH]c2ccccc12)NC(=O)OC(C)(C)C (stereo unspecified)	MITF inh 63 | MITF confirm inactive | AS interf ctr inactive
COC(=O)c1ccccc1NC(=O)CN(c1ccc(Cl)c(Cl)c1)S(C)(=O)=O	none
COCCNc1cc(-c2ccccn2)nc(-c2ccccn2)n1	MITF inh 115.5 | MITF confirm 117.8 | AS interf ctr 100.3
CCC(C)NC(=O)C(Cc1ccccc1)NS(=O)(=O)c1cccs1 (stereo unspecified)	none
CCOC(=O)c1c(-c2ccc(C)c(C)c2)csc1NC(=O)CN1CCN(C)CC1	MITF inh 89.7 | MITF confirm inactive | AS interf ctr inactive
O=C(NCc1ccc2c(c1)OCO2)C1(S(=O)(=O)c2ccc(Cl)cc2)CC1	MITF inh 87.8 | MITF confirm inactive | AS interf ctr inactive
O=C1C(=O)N(CC2CCCO2)C(c2ccco2)/C1=C(/O)c1ccc(Cl)cc1 (stereo unspecified)	MITF inh 52.7 | MITF confirm inactive | AS interf ctr inactive
CC(C)C(C)NC(=O)COC(=O)c1ccc2c(c1Cl)C(=O)c1ccccc1C2=O (stereo unspecified)	none
COc1ccccc1CN(CCCN(C)C)CCCN(C)C	none
CCOc1ccc(S(=O)(=O)NC2CCCCC2)cc1-c1nc2c(C(C)(C)C)nn(C)c2c(=O)[nH]1	MITF inh 76.8 | MITF confirm inactive | AS interf ctr inactive
CSc1ccc(CN2CCN(Cc3cccnc3)CC2)cc1	MITF inh 86 | MITF confirm inactive | AS interf ctr inactive
Cn1c(Cc2cccs2)nnc1SCC(=O)N1CCCCC1	none
Cc1ccc(/C=c2\sc3ncnn3c2=O)o1	MITF inh 61.2 | MITF confirm inactive | AS interf ctr inactive
Cc1ccc(-n2ncc(C#N)c2/N=C/N2CCN(C)CC2)cc1	MITF inh 55.7 | MITF confirm inactive | AS interf ctr inactive
Fc1ccc2nc(Nc3nc(-c4ccncc4)cs3)sc2c1	none
Cc1ccc(C(=O)Nc2sc3c(c2C(N)=O)CCCCC3)o1	TEAD-YAP block 55
C/C=C/c1ccc(OCCCNC2CCCC2)c(OC)c1	MITF inh 51 | MITF confirm inactive | AS interf ctr inactive
COC(=O)C1=C(C)N(c2ccccc2F)C(=O)/C1=C\c1ccc(OC)cc1OC	none
C=CCc1ccccc1OCCCNCCCOC	MITF inh 65 | MITF confirm inactive | AS interf ctr inactive
NC(=O)c1sc2nc3c(c(-c4ccco4)c2c1N)CC/C3=C\c1ccco1	MITF inh 117.1 | MITF confirm 110.4 | AS interf ctr 89.6
c1ccc(OCCNc2nc(-c3cccs3)nc3c2ncn3C2CCCCC2)cc1	none
CCN1CCN(CCCOc2cccc(C)c2C)CC1	MITF inh 67 | MITF confirm inactive | AS interf ctr inactive
CN(C)c1ccc(/C=N/NC(=O)C(=O)N/N=C/c2ccc(N(C)C)cc2)cc1	none
COc1ccc(NC(=O)CSc2ncccc2C(=O)NCc2ccco2)c(OC)c1	none
COc1cccc(-c2nc(C3CCN(C(C)=O)CC3)n3ccc(Cl)cc23)c1	MITF inh 77.0 | MITF confirm inactive | AS interf ctr inactive
CCC(C)c1ccccc1OCCCN1CCN(C)CC1 (stereo unspecified)	MITF inh 60 | MITF confirm inactive | AS interf ctr inactive
CCOC(=O)c1c(-c2ccc(F)cc2)csc1NC(=O)CCN1CCN(CC)CC1	MITF inh 70.7 | MITF confirm inactive | AS interf ctr inactive
O=c1ccc(-c2ccccc2)nn1CC1CCNCC1	none
O=C(NNC(=O)c1csc2ccccc12)Nc1ccc2c(c1)OCO2	none
O=C(c1ccccc1)c1cccn1CC(=O)N1CCCCCC1	MITF inh 63 | MITF confirm inactive | AS interf ctr inactive
COc1ccc2cc3c(N)nn(C(=O)c4cncc(Br)c4)c3nc2c1	none
CC(C)c1cccc(C(C)C)c1NC(=O)CNCCO	MITF inh 53 | MITF confirm inactive | AS interf ctr inactive
CC(=O)NC(c1ccc(C)cc1)c1cc(Cl)c2cccnc2c1O (stereo unspecified)	none
CCCn1c(-c2ccc(OC)cc2)nc2c(c(=O)c3ccccc3n2C)c1=O	MITF inh 90 | MITF confirm inactive | AS interf ctr inactive
O=C(c1ccccc1F)N1CCN(Cc2ccc3c(c2)OCO3)CC1	MITF inh 51.3 | MITF confirm inactive | AS interf ctr inactive
CC(=O)OC[C@H]1O[C@H](C#Cc2ccc(C(C)(C)C)cc2)C=C[C@@H]1OC(C)=O	none (no result: TEAD-YAP block)
CN1C(=O)c2cccc(NCCN3C(=O)c4ccccc4C3=O)c2C1=O	none
O=C(CNCCc1ccccc1)Nc1ccc(C(=O)N2CCCCC2)cc1	MITF inh 52.0 | MITF confirm inactive | AS interf ctr inactive

Screening results: PubChem BioAssay, The Scripps Research Institute Molecular Screening Center
